FLuc counter – firefly luciferase modulation, counter-screen for miR-21 project; purified FLuc, Km substrates, luminescence inhibition; Potency, µM (titrated, usually from 57.5 µM), inactives show at the top dose activity change, negative = inhibition, most hits filed as inhibitors; hit rate 6.9% among 360,000; AID 588342;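 further: plate controls were vehicle for no effect and reference inhibitor for full effect; nearly all actives have a fitted effect of over 55% in size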
Target sequence (P08659 whole entry, looked up): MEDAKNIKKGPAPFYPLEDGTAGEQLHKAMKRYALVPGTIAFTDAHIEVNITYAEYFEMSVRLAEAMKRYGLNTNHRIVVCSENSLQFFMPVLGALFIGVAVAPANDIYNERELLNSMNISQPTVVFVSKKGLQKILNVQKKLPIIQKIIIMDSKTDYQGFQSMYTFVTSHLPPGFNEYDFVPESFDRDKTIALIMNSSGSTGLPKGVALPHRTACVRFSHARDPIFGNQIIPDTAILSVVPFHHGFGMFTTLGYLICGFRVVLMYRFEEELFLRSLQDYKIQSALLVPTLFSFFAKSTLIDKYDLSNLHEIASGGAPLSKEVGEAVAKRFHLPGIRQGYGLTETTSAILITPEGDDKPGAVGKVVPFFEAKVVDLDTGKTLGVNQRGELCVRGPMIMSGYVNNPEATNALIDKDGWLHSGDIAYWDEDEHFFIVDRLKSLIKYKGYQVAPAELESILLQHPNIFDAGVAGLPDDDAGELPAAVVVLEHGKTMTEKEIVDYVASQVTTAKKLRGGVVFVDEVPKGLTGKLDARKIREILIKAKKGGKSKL
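Purified P. pyralis luciferase, 10 nM final, with Km-level 10 uM D-luciferin and 10 uM ATP in 50 mM Tris acetate pH 7.5, 10 mM Mg acetate, 0.01% Tween-20, 0.05% BSA; 6-point qHTS titration about 60 µM downward; luminescence read.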
SMN2 splice up – SMN2 splice variant enhancement; hit rate 2.8% among 210,000; HEK293 SMN2-luciferase splicing reporter, luminescence, 30-36 h; Potency, µM (doses to about 46.1 µM), for inactives: at the top dose activity change, positive = activation, most hits filed as activators; further: % of control where 0% means no effect; nearly all actives have a fitted effect of over 55% in size
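qHTS luciferase splicing reporter: luminescence rises when SMN2 exon 7 is included in transfected HEK293 cells. Compound exposure lasted 30-36 h at 37C, with 4.5 mM final sodium butyrate as control, followed by a ONE-Glo read.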
NPC1 promoter act – activates the NPC1 promoter | Huh7 NPC1 promoter luciferase reporter, 24 h | Potency, µM (doses to about 9.22 µM), without a hit: top-dose activation, actives largely listed as activators | hit rate 2.4% among 320,000; further: % of control where 0% means no effect; nearly all actives have a fitted effect of over 60% in size
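Cells: Huh7 expressing luciferase under the NPC1 promoter, 1500/well. Seeded 2 h, compound added, incubated 24 h at 37 °C. Luciferase reagent, 10 min ambient, then luminescence.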
ELG1 genotoxic – genotoxicity induction in ELG1-luciferase HEK293T cells. AID 504466. HEK293T ELG1-luciferase reporter, luminescence, 16 h. hit rate 1.3% among 330,000. Potency, µM (doses to about 46 µM), inactives show at the highest dose activity change, positive = activation, most hits filed as activators; further: % of control where 0% means no effect; nearly all actives have a fitted effect of over 60% in size
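HEK293T cells expressing luciferase-tagged ELG1 were treated with compound or DMSO for 16 hr at 37°C. Luciferase activity was then read after 30 min with ONE-Glo at room temperature; rising signal flags genetic stress.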
Rab9 promoter act – activates the Rab9 promoter | Huh7 Rab9 promoter-luciferase reporter, luminescence, 24 h | Potency, µM (highest dose often 9.22 µM), without a hit: at the highest dose activation, negative = inhibition, actives largely listed as activators | hit rate 2.8% among 320,000 | AID 485297; further: % of control where 0% means no effect; nearly all actives have a fitted effect of over 60% in size
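Huh7 cells stably carrying Rab9 promoter–luciferase reporter, plated 1500 cells/well, compound added after 2 h and incubated 24 h at 37 °C; luciferase luminescence then read after 10 min with detection reagent.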
An asterisk follows results filed as active; u = inconclusive; x = no result given; [ ] = dose if it differs, or a comment. This is a sample that favours compounds with a hit; in the whole collection about 7.5% have one here. The call rests on the fitted dose curve; in most records, active means well fitted curve in the direction sought with a large enough effect; inconclusive means small, poorly fitted or top-dose-only effect, or another doubt; inactive means no such curve, though single readings can be large; an effect the other way counts as inactive or inconclusive. Potency means the concentration at half of the fitted maximal effect.

SMILES	FLuc counter	SMN2 splice up	NPC1 promoter act	ELG1 genotoxic	Rab9 promoter act
O=C(Nc1ccccc1)c1cc2ccc3ccccc3c2s1	5.4µM*	x	u	u	u
CCc1ccc(C(=O)CN2C(=O)NC3(CCOc4ccccc43)C2=O)s1 (centres undefined)	17µM*	x	-3%	1%	1%
COc1cccc(NC(=O)c2cnn(-c3ccccc3)c2C)c1	1.5µM*	x	u	1.8µM*	13µM*
Cc1cc2nc(-c3cccnc3SCC(=O)NC3CC3)[nH]c2cc1C	2.7µM*	16µM*	u	u	u
COc1ccc(OC)c(NC(=O)Nc2cc(C(=O)O)ccc2C)c1	-4%	x	-3%	1%	-2%
CCOc1cccc(/C=C(/C#N)c2nc3ccccc3[nH]2)c1OCC(=O)O	u	x	-5%	0%	0%
Cc1cccc(Oc2nc3c(c(=O)n(C)c(=O)n3C)n2C)c1C	3%	-1%	x	x	x
COc1ncc2nc(CCc3ccccc3)c(=O)n(C)c2n1	x	14µM*	x	x	x
O=c1sc(Nc2ccccc2)nc2ccccc12	-1%	x	-2%	1%	-3%
Cc1ccc(-c2nc3cccnc3s2)cc1NC(=O)Cc1ccccc1	1.1µM*	x	x	x	x
O=C(c1ccc2c(c1)CCCC2)N1CCN(c2nc3ccc(F)cc3s2)CC1	-7%	x	x	x	x
CSc1nc(N)n2nc(-c3ccc(Cl)cc3)cc2n1	0.67µM*	x	2µM*	u	1.6µM*
CCc1ccc(-n2c(=O)c3cccnc3n2CC(=O)Nc2cc(F)ccc2F)cc1	0%	x	x	x	x
O=C(Nc1nc2cc3c(cc2s1)OCCO3)C1CCCCC1	0.43µM*	x	0.5µM*	u	0.32µM*
Nc1ncccc1OCc1ccc(Br)cc1	17µM*	u	u	14%	2.2µM*
Cc1csc(SCC(=O)c2cc(C)n(Cc3cccs3)c2C)n1	0.17µM*	-62%	u	u	0.32µM*
O=C(Nc1ccc(N2CCOCC2)c(Cl)c1)c1ccco1	9.5µM*	13µM*	1.4µM*	2.6µM*	3.5µM*
COc1ccc(C)cc1NC(=O)CN(C)C1CCCCC1	-2%	x	2%	-2%	2%
O=C(CSc1nnc(NC(=O)c2ccco2)s1)Nc1ccc(F)cc1F	u	x	1%	2%	17%
O=C(COC(=O)c1ccc([N+](=O)[O-])o1)NC1CCCc2ccccc21 (centres undefined)	x	x	x	1%	x
Cc1ccc2nc(NC(=O)COC(=O)c3ccc(Br)o3)sc2c1	27µM*	5%	u	1%	u
Cc1ccc(/C=C(\C#N)C(=O)N2CCCC2)c(C)c1	15µM*	12%	-14%	u	-6%
CC(=O)/C=C\c1ccccc1OC(=O)c1cc2ccccc2oc1=O	-4%	x	-6%	2%	-2%
Cn1c(C(=O)NC2CCCCC2)cc2sccc21	17µM*	x	u	u	4µM*
O=C1NC(=O)c2cc3ccccc3cc21	u	x	2%	4%	0%
SMILES	FLuc counter	SMN2 splice up	NPC1 promoter act	ELG1 genotoxic	Rab9 promoter act
COc1ccc(OC)c(NC(=O)CSc2nnc3ccc(-c4ccccn4)nn23)c1	-2%	x	6%	5%	-4%
O=C(Nc1nnc(-c2ccccc2F)s1)Nc1ccccc1F	6%	u	u	11%	2µM*
O=C(CCN1C(=O)c2ccccc2C1=O)C1=NN[C@@H]2C(=O)N(c3ccc4c(c3)OCO4)C(=O)[C@H]12	-4%	x	-2%	3%	-4%
O=C(O)c1sccc1S(=O)(=O)Nc1ccc(Cl)cc1	x	-7%	x	x	x
COC(=O)[C@H]1CC2(CC=C(C)C)C(=O)[C@@](CC=C(C)C)(C(=O)C(C(=O)c3ccccc3)=C2OC)C1(C)C (tested in a mixture with another compound)	x	-5%	x	x	x
COc1ccccc1-c1nc(-c2ccc(Br)cc2)no1	4.8µM*	16µM*	u	3.7µM*	5µM*
CCCOc1ccc(-c2nnc(N)s2)cc1	7.6µM*	u	u	18µM*	u
COc1ccc(OC)c(CCNC(=O)c2c3c(nc4ccccc24)C(=O)N(C2CCCCC2)C3)c1	-9%	x	x	x	x
NC1=N[C@H](c2ccc(Cl)cc2)N(c2ccc(S(=O)(=O)Nc3ncccn3)cc2)C(N)=N1	x	-11%[9.22 µM]	x	x	x
CC(Oc1ccc(Br)cc1)C(=O)NC1CCN(Cc2ccccc2)CC1 (centres undefined)	5%	x	0%	6%	0%
Cc1ccc(C)c(OCc2cc(C(=O)N3CCNC(=O)C3)no2)c1	6%	x	-6%	0%	11%
CC(C)(C)C(=O)CN1C(=O)NC2(CCCc3ccccc32)C1=O (centres undefined)	0%	x	-1%	0%	1%
COc1cccc(Nc2nc(-c3sc(NC(=O)CC(C)C)nc3C)cs2)c1	u	-23%	-7%	-9%	-7%
O=C(Nc1ccc(OCc2ccccc2Cl)cc1)c1cccnc1	u	x	-3%	2%	1%
CCC(=O)Nc1cccc(-c2ccc(N3CCCCC3)nn2)c1	0.54µM*	x	0.56µM*	2.3µM*	0.45µM*
CCCN(CC(=O)Nc1ccc(F)c(F)c1F)C(=O)Cc1ccc(S(=O)(=O)N2CCOCC2)s1	5%	x	1%	2%	1%
CC1(C)CC(=O)C=C(c2cccc(Cl)c2O)C1	9%	x	-3%	0%	0%
CCc1nnc(NC(=O)Nc2ccccc2OC)s1	u	u	12%	u	30%
Cc1ccc(NC(=O)CSc2nccn2Cc2ccco2)c(C)c1	4.3µM*	x	0.89µM*	5.2µM*	0.63µM*
CCS(=O)(=O)c1ccc(O)c(NC(=O)COc2ccc(Br)cc2)c1	24µM*	1%	0%	-1%	-4%
Nc1nnc(-c2ccccc2[N+](=O)[O-])o1	-8%	-1%	-1%	2%	-5%
CCCn1c(SCC(=O)c2cc(C)n(-c3cc(C)on3)c2C)n[nH]c1=O	-5%	x	-1%	-5%	-7%
COc1ccc2oc(=O)c(C(=O)N3CCN(c4ccccc4C)CC3)cc2c1	13µM*	14µM*	18%	9.2µM*	27%
Cc1cc(C)nc(SCc2nc3ncccn3c2Br)n1	0%	-16%	5%	3%	5%
COc1cc(/C=N\Nc2nncn2N)ccc1OC(C)=O	u	x	-5%	7%	0%
SMILES	FLuc counter	SMN2 splice up	NPC1 promoter act	ELG1 genotoxic	Rab9 promoter act
COc1ccc(C(=O)NCC(=O)OCC(=O)c2ccc3c(c2)OCCO3)cc1	-18%	-8%	3%	3%	0%
NC(=O)/C=C\c1cn(-c2ccccc2)nc1-c1ccc2c(c1)OCCO2	-16%	-8%	-2%	-3%	-5%
COC(=O)c1ccc(-c2ccc(Cl)cc2)nc1C	1.3µM*	5µM*	1.6µM*	8.2µM*	1.4µM*
CCCOc1ccccc1/C=C1\SC(N2CCCCC2)=NC1=O	12µM*	x	u	-10%	23%
O=C(NCCc1ccccc1)c1cccs1	11µM*	11µM*	2.8µM*	2.9µM*	2.8µM*
CC1CCc2c(sc(NC(=O)c3ccc(N4C(=O)CCC4=O)cc3)c2C(N)=O)C1 (centres undefined)	9.5µM*	x	-4%	0%	2%

From PubChem
